Screening data deposited in PubChem BioAssay by National Center for Advancing Translational Sciences (NCATS).
Rows were chosen to be rich in hits. Some 21% of all compounds tested hit in one or more screens of this group.
NS1 inh – influenza NS1 inhibition. actives 0.4% (n = 270,000). AID 2326. Potency, µM (titrated, usually from 46.1 µM); calls by dose curve; further: actives are rising curves; nearly all actives have a fitted effect of over 50% in size
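A cell-based growth assay was used: compounds that relieve NS1-induced slow growth of budding yeast raise OD600. Assay medium was yeast nitrogen base with ammonium sulphate and -URA supplement, pH 6.0, with 2% galactose.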
Shiga toxin inh – inhibitors of Shiga toxin in Vero cells | inhibition, % at 38.7 µM | AID 2315 | Vero cells, Shiga toxin protein synthesis inhibition reporter | actives 9.2% (n = 290,000); in the data active means inhibition mostly above about 28%, no sharp cut-off; inactive means mostly below about 43%
Pf growth 48h – P. falciparum growth inhibition at 48 hours (one generation) | P. falciparum luciferase growth in erythrocytes, 48 h | AID 504832 | Potency, µM (highest dose often 28.7 µM), usual class: inhibitors | actives 5.9% (n = 310,000)
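Erythrocytes infected with P. falciparum carrying an integrated firefly luciferase reporter (2% hematocrit, 0.1% parasitemia final) were exposed to compounds in RPMI 1640 with 0.5% Albumax at 37 C, 5% CO2. Growth inhibition was scored as reduced luminescence.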
Pf growth 96h – P. falciparum growth inhibition at 96 hours; P. falciparum luciferase reporter growth, 96 h; Potency, µM (doses to about 28.7 µM), most hits filed as inhibitors; actives 6.9% (n = 320,000); AID 504834
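Cell-based qHTS: luciferase-tagged P. falciparum in erythrocytes (2% hematocrit, 0.05% parasitemia final) incubated with compounds for 96 hours, 37 C, 5% CO2; luciferase detection reagent then added and luminescence measured.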
SARS PLP yeast – SARS-CoV PLP inhibition in yeast | S. cerevisiae expressing SARS-CoV PLpro, growth rescue | Potency, µM (doses to about 32.9 µM), usual class: activators | AID 485353 | actives 0.19% (n = 330,000); calls by dose curve; further: nearly all actives have a fitted effect of over 55% in size
CHX counter – counter-screen hit for Shiga toxin inhibitors, cycloheximide; cell reporter, cycloheximide protein synthesis inhibition counterscreen; max response, %; actives 12% (n = 300,000); in the data active means max response mostly above about 13%, no sharp cut-off; inactive means mostly below about 14%; further: read at 38.3 µM for the half of the compounds with a filed dose
Hits are given with their value; . = inactive; ? = inconclusive; / = not tested or not shown; + = active, no number. Unless noted, the call rests on the fitted dose curve; in most records, active means well fitted inhibition curve with a large enough effect; inconclusive means small, poorly fitted or top-dose-only effect, or another doubt; inactive means no such curve, though single readings can be large or run the other way.

SMILES	NS1 inh	Shiga toxin inh	Pf growth 48h	Pf growth 96h	SARS PLP yeast	CHX counter
Clc1ccc(/C=N/N2CCCCC2)cc1	.	34	.	.	.	29
CN1CCC(=O)N([C@H](CO)c2ccccc2)CC1	.	.	.	.	.	18.1
CN(Cc1ccccc1)S(=O)(=O)c1ccc(Cl)c(C(=O)NCCCN2CCOCC2)c1	/	/	.	.	.	/
CC(NC(=O)CCN1C(=O)c2ccccc2C1=O)c1ccccc1 (stereo unspecified)	.	.	.	?	.	.
CS(=O)(=O)N(CC(=O)N1CCN(c2ccccc2)CC1)c1cc(C(F)(F)F)ccc1Cl	.	.	.	/	.	.
COc1ccc2oc(CS(=O)c3ccccc3)c(C(=O)O)c2c1 (stereo unspecified)	?	.	.	?	.	.
CCOc1ccccc1-c1nc(-c2cc3ccc(C)cc3[nH]c2=O)no1	.	.	9.3µM	.	.	.
Cc1cc(C(=O)N/N=C/C=C/c2cccc([N+](=O)[O-])c2)n[nH]1	/	.	.	.	.	.
CCC(=O)N(C)CCc1cc2c(c(OC)c1/C=N/Nc1ccc(C(=O)O)cc1)OCO2	.	.	.	.	.	35.2
Cc1ccc(NC(=O)c2ccc(S(=O)(=O)N3CCCCC3)cc2)cc1	.	.	?	11.7µM	.	.
CC(C)(C)N=C1NN=C(c2ccc(S(=O)(=O)N3CCCCC3)cc2)CS1	/	/	3.7µM	?	.	/
Cc1nc2cc(-c3ccccc3)nn2c(C)c1CCC(=O)NC(C)c1ccc2c(c1)OCCO2 (stereo unspecified)	.	.	?	.	.	.
Cc1cccc2sc(N(CCCN(C)C)C(=O)c3ccc(C(=O)c4ccccc4)cc3)nc12	.	.	6.6µM	.	.	.
CCCC(=O)Oc1ccc(C2NC(=O)c3ccccc3O2)cc1OC (stereo unspecified)	.	/	.	.	.	.
O=C(COC(=O)CCSc1ccc(Cl)cc1)NCc1ccccc1Cl	.	.	.	.	.	.
COc1cccc(CNS(=O)(=O)c2c(C)nc3sccn3c2=O)c1	.	.	.	0.52µM	.	.
Cc1ccnc(SC2CC(=O)N(c3ccc(C(C)C)cc3)C2=O)n1 (stereo unspecified)	.	.	.	?	.	.
C=C(C)Cc1c(C)nc(-c2ccccc2)[nH]c1=O	.	38	?	/	.	18
COc1ccc(OCC(=O)NNC(=O)c2cccc(S(=O)(=O)N(C)C)c2)cc1	.	.	.	.	.	.
C=CCC(C(=O)NC(C)c1ccccc1)C(=O)NC(C)c1ccccc1 (stereo unspecified)	.	.	.	.	.	.
O=C(O)c1cccc(N/N=C/c2cccnc2)c1	/	63	.	.	.	40
O=C(NCc1cccnc1)C(=O)NCC1OCCCN1S(=O)(=O)c1ccccc1 (stereo unspecified)	.	.	.	.	.	.
CCN(CC)CCN(C(=O)c1ccc(C(=O)c2ccccc2)cc1)c1nc2cc3c(cc2s1)OCO3	.	.	.	.	.	.
COc1ccc2sc(N(CCCN(C)C)C(=O)c3ccc(C(=O)c4ccccc4)cc3)nc2c1	/	/	13µM	?	.	/
CCCn1c(N)c(C(=O)COC(=O)CCNS(=O)(=O)c2ccccc2F)c(=O)[nH]c1=O	/	/	.	.	.	/
SMILES	NS1 inh	Shiga toxin inh	Pf growth 48h	Pf growth 96h	SARS PLP yeast	CHX counter
CCOC(=O)Cc1nn(CC)c(=O)c2ccccc12	.	.	.	.	.	.
Cc1ccc2nc(N3CCOCC3)c(C=O)cc2c1	.	.	.	.	.	25.7
CCOC(=O)c1ccccc1NC(=O)C1CCN(c2ncnc3sc(C)c(C)c23)CC1	/	/	10µM	.	/	/
C=CCc1ccccc1OCC(O)CN1CCN(c2ccc(C)cc2)CC1 (stereo unspecified)	.	.	?	9.28µM	.	.
Cc1ccc(F)cc1CNC(=O)C1CCC(=O)N(CC2CCCCC2)C1 (stereo unspecified)	.	.	.	.	.	.
O=c1c2ccccc2oc2cc(-c3ccc4cc[nH]c4c3)ccc12	/	/	/	/	.	/
COC(=O)Cc1c(C)c2ccc(OCc3nn[nH]n3)c(C)c2oc1=O	.	.	.	/	.	.
CC(C)CCNC(=O)c1cc(S(=O)(=O)N2CCc3ccccc32)cn1C	.	.	.	1.2µM	.	.
CC1CN(c2ccc([N+](=O)[O-])cc2F)CCN1C(=O)c1ccco1 (stereo unspecified)	.	.	.	.	.	.
COc1cccc(C(=O)O/N=C(\N)CS(=O)(=O)c2ccccc2)c1	.	63	.	.	.	56
COc1ccccc1CNC(=O)c1cccc2c1C(=O)N(Cc1cccnc1)C2	/	.	?	.	.	.
CCOC(=O)C(=O)N1CCC(C(=O)OC)CC1	.	.	.	.	.	.
C=CCNc1nc(-c2c(C)nc3sccn23)cs1	.	50	.	.	.	25
CC(NC(=O)c1ccco1)C(=O)N1CCCCC1 (stereo unspecified)	.	.	.	?	.	.
CCOc1ccc(N(CC(=O)N2CC=C(c3ccccc3)CC2)S(=O)(=O)c2c(C)noc2C)cc1	.	.	/	.	.	.
Cc1ccccc1/C=C1\C(=O)Nc2ccc(F)cc21	.	.	.	.	.	.
c1nc(NCCN2CCOCC2)c2sc3nc(N4CCOCC4)c4c(c3c2n1)CCC4	.	.	7.4µM	/	.	.
O=C(CCc1ccccc1)Nc1ccccc1C(=O)NCc1ccco1	.	.	?	13µM	.	.
N#C/C(=C\c1ccc(Sc2ccccc2)o1)c1nc2ccccc2[nH]1	.	127	?	1µM	.	41
Cn1nnnc1Sc1ncnc2scc(-c3cc4ccccc4o3)c12	/	/	4.1µM	?	.	/
CCOc1ccc(CNCCc2ccc(S(N)(=O)=O)cc2)cc1	.	.	.	.	.	.
COc1cccc(O)c1CN1CCC(C(=O)Nc2ccc(-c3cccc(C)c3)cc2)CC1	.	.	4.1µM	4.1µM	.	.
CC(C)(C)P(=O)(c1ccncc1)N1CCCC1 (stereo unspecified)	.	.	?	0.74µM	.	.
CCCCC1=CC2=CC(=O)C(C)(OC(=O)CC)C(=O)C2=CN1Cc1ccc2c(c1)OCO2 (stereo unspecified)	.	.	?	?	.	.
Cc1cc(C2=NNC(=Nc3ccccc3)SC2)c(C)n1C	.	69	.	.	.	35
SMILES	NS1 inh	Shiga toxin inh	Pf growth 48h	Pf growth 96h	SARS PLP yeast	CHX counter
COc1cccc(C(=O)Nc2ccc(-c3nc4ccccc4o3)c(O)c2)c1	.	53	?	.	.	.
CCOc1ccc(S(=O)(=O)N2CCN(c3ccccc3F)CC2)c2cccnc12	.	.	?	.	.	.
CCC(C)C(NC(=O)OC(C)(C)C)C(=O)NC1COC2CC(n3cc(F)c(=O)[nH]c3=O)OC12 (stereo unspecified)	/	.	/	/	/	.
CCNC(=O)C12CCC(C)(c3nc4cc(C)c(C)cc4nc31)C2(C)C (stereo unspecified)	.	.	?	.	.	.
O=C(Nc1ccn(Cc2ccccc2)n1)c1ccc2c(c1)OCO2	.	42	.	.	.	24
CCOc1nc(N=C(N)N)nc2c(C)cccc12	.	.	8.3µM	0.59µM	.	.
COc1ccccc1-c1oc2ccccc2c1-c1ccc2cc[nH]c2c1	/	/	2.1µM	?	.	/
COc1cccc(N2CCN(C(=O)CN(c3cc(C)cc(C)c3)S(=O)(=O)c3c(C)noc3C)CC2)c1	.	.	?	10µM	.	.
CC(C)(C)NC(=O)Cn1cc(C#N)c2cc(Br)ccc21	.	.	5.9µM	/	.	.
Cc1ccc2cc(-c3noc(C4CCCO4)n3)c(=O)[nH]c2c1 (stereo unspecified)	.	.	/	?	.	17
